PubChem BioAssay (NCATS)
Results filed as inconclusive are left out. Calls of active or inactive are those of the source. Calls come from the whole dose curve; as a rule, active = well fitted curve in the direction sought with a large enough effect; inconclusive = small, poorly fitted or top-dose-only effect, or another doubt; inactive = no such curve, though single readings can be large; an effect the other way counts as inactive or inconclusive.

How the values were obtained:
[1] = DH5-alpha competent E. coli microbial cell viability qHTS against the NCATS CANVASS Library (AID 1347377); conditions: BacTiter-Glo ATP luminescence, overnight; series mostly up to 46.1 µM
Outline: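 Luminescent ATP read-out (BacTiter-Glo, 20 min RT) after overnight 37C culture of DH5-alpha E. coli with compounds; daunomycin control at 0.2 nM–9.2 uM final.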

[2] = qHTS for H2AX Agonists against the NCATS CANVASS Library (AID 1347378); conditions: CHO-K1 H2AX phosphorylation, HTRF TR-FRET, 3 h; note: potency is the fitted concentration of half-maximal effect
Outline: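 Phospho-H2AX (S139) in CHO-K1 lysates measured by HTRF, reported as 665/615 nm emission ratio after 24 hr antibody incubation at room temperature. Cells were first treated with a compound series for 3 hr at 37C (0.76% DMSO final).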

[3] = qHTS for Inflammasome Signaling Inhibitors: IL-1-beta AlphaLISA screen against the NCATS CANVASS Library (AID 1347379); conditions: THP-1 LPS/ATP, IL-1B AlphaLISA secretion, 16 h;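 note: human THP-1 cells primed with LPS then triggered with ATP; secreted IL-1B measured as AlphaLISA emission at 615 nm; potency is the fitted concentration of half-maximal effect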
Outline: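 THP-1, 1 hr compound pre-incubation, then LPS 250 ng/mL + ATP 1.25 mM (final); 16 hr total with compound; IL-1B AlphaLISA, ex 680/em 615 nm; 11-point qHTS, up to 57.5 uM final.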

[4] = Inflammasome Signaling qHTS Counterscreen: IL-1-beta AlphaLISA counterscreen against the NCATS CANVASS Library (AID 1347381); conditions: Purified IL-1beta AlphaLISA signal interference counterscreen; series mostly up to 57.5 µM;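 note: cell-free check with purified IL-1β in medium and no THP-1 cells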
Outline: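 Here, no cellular stimulation occurs; compounds in an 11-point series meet 4 pg purified IL-1-beta directly. Bead-based AlphaLISA detection follows (1 h acceptor/antibody, then 30 min donor, dark, room temperature), with excitation at 680 nm.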

[5] = qHTS assay for small molecule disruptors of mitochondrial membrane potential screened against the NCATS CANVASS Library (AID 1347389); conditions: HepG2 mitochondrial membrane potential, m-MPI red/green ratio, 1.5 h; note: potency is the fitted concentration of half-maximal effect; nearly all actives have a fitted effect of over 60% in size
Outline: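 Red/green fluorescence ratio read-out: J-aggregates ex 540/em 590 nm, monomers ex 490/em 535 nm. HepG2, 1 hr compound treatment, then 30 min Mito-MPS dye at 37C. 11-pt qHTS concentration series.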

[6] = Secretion counterscreen for inhibitors of the SERCaMP assay screened against the NCATS CANVASS Library (AID 1347390); conditions: SH-SY5Y constitutive GLuc secretion, luminescence, 20 h;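 note: light from luciferase secreted into medium read as a measure of general secretion; potency is the fitted concentration of half-maximal effect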
Outline: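 Counterscreen for secretory-pathway interference: after 4 h attachment, SH-SY5Y-GLuc cells were exposed 20 hours to compounds (final 0.001 - 77 uM), then coelenterazine added and GLuc luminescence recorded; Brefeldin A served as control.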

[7] = qHTS for activators of Nrf2/ARE signaling pathway screened against the NCATS CANVASS Library (AID 1347391); conditions: ARE-bla HepG2, beta-lactamase reporter, 16 h; note: potency is the fitted concentration of half-maximal effect; nearly all actives have a fitted effect of over 60% in size
Outline: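 HepG2 ARE-bla; cpd 11-pt qHTS, 16 h 37C/5% CO2; CCF4 substrate 2 h RT; read ex 405 / em 460 + 530 nm. Viability by CellTiter-Glo luminescence, 30 min RT.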

[8] = qHTS for inhibitors of ER calcium dysfunction: SERCaMP assay screened against the NCATS CANVASS Library (AID 1347393); conditions: SH-SY5Y GLuc-SERCaMP (Gaussia luciferase released on ER calcium loss) secretion, thapsigargin, luminescence; note: potency is the fitted concentration of half-maximal effect; nearly all actives have a fitted effect of over 40% in size
Outline: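 qHTS in SH-SY5Y reporter cells: 16 h compound pretreatment, 4 h thapsigargin, then secreted Gaussia luciferase measured by luminescence.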

[9] = Vero-766 cells viability qHTS against the NCATS CANVASS Library: Counterscreen for Zika virus inhibition assay (AID 1347394); conditions: Vero 766 viability, CellTiter-Glo luminescence, 72 h; note: potency is the fitted concentration of half-maximal effect; nearly all actives have a fitted effect of over 60% in size
Outline: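 CellTiter Glo luminescence measured cytotoxicity after 72 h at 37C in uninfected Vero 766 cells, plated at 1000 cells/well. Compounds were applied in an 11-point series. Wells without cells defined 100% inhibition.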

[10] = qHTS for inhibitors of Wild type Zika virus screened against the NCATS CANVASS Library (AID 1347396); conditions: Vero cells, Zika virus CPE, CellTiter-Glo, 72 h; series mostly up to 45.9 µM;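 note: ATP luminescence of surviving cells so rescue from viral cell killing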
Outline: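 Protection against wild-type Zika cytopathic effect is measured in African green monkey Vero 766 cells exposed to an 11-point compound series. Surviving cells are quantified by CellTiter Glo luminescence after 72 h.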

Measured: Potency

C=C1C(=O)O[C@H]2[C@H]1CC/C(C)=C/CC[C@@]1(C)O[C@@H]21
inactive: [1] | [4] | [10]
active: [2] 4.86 µM | [3] 5.44 µM | [5] 20.9 µM | [6] 15.3 µM | [7] 2.09 µM | [8] 1.72 µM | [9] 29.5 µM
